This excerpt belongs to a sample that is enriched for the strongest signals.
Tests used:
Assay in all cases: glycan array binding signal (z-score within array); higher = stronger binding
Settings in all cases: glycan notation: IUPAC condensed, linker removed
[1] = biological target: Gal(b1-4)GlcNAc(b1-3)Gal(b1-4)GlcNAc(b1-3)Gal(b1-4)GlcNAc(b1-3)Gal(b1-4)GlcNAc(b1-2)[Gal(b1-4)GlcNAc(b1-3)Gal(b1-4)GlcNAc(b1-3)Gal(b1-4)GlcNAc(b1-3)Gal(b1-4)GlcNAc(b1-6)]Man(a1-6)[Gal(b1-4)GlcNAc(b1-3)Gal(b1-4)GlcNAc(b1-3)Gal(b1-4)GlcNAc(b1-3)Gal(b1-4)GlcNAc(b1-2)Man(a1-3)]Man(b1-4)GlcNAc(b1-4)[Fuc(a1-6)]GlcNAc
Procedure, shortened: (§1)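 Negative Z-scores can be read as non-binding. The Z-score is calculated within each array and then averaged across arrays of one protein sequence at different concentrations or buffers and across linkers. Arrays, 3228 in all, were curated from the Consortium for Functional Glycomics database and kept only where the protein sequence was available.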

[2] = biological target: Gal(b1-4)GlcNAc(b1-3)Gal(b1-4)GlcNAc(b1-3)Gal(b1-4)GlcNAc(b1-3)Gal(b1-4)GlcNAc(b1-3)Gal(b1-4)GlcNAc(b1-2)Man(a1-3)[Gal(b1-4)GlcNAc(b1-3)Gal(b1-4)GlcNAc(b1-3)Gal(b1-4)GlcNAc(b1-3)Gal(b1-4)GlcNAc(b1-3)Gal(b1-4)GlcNAc(b1-2)Man(a1-6)]Man(b1-4)GlcNAc(b1-4)[Fuc(a1-6)]GlcNAc
Procedure, shortened: as §1

[3] = biological target: Gal(b1-4)GlcNAc(b1-3)Gal(b1-4)GlcNAc(b1-3)Gal(b1-4)GlcNAc(b1-3)Gal(b1-4)GlcNAc(b1-3)Gal(b1-4)GlcNAc(b1-2)[Gal(b1-4)GlcNAc(b1-3)Gal(b1-4)GlcNAc(b1-3)Gal(b1-4)GlcNAc(b1-3)Gal(b1-4)GlcNAc(b1-3)Gal(b1-4)GlcNAc(b1-6)]Man(a1-6)[Gal(b1-4)GlcNAc(b1-3)Gal(b1-4)GlcNAc(b1-3)Gal(b1-4)GlcNAc(b1-3)Gal(b1-4)GlcNAc(b1-3)Gal(b1-4)GlcNAc(b1-2)Man(a1-3)]Man(b1-4)GlcNAc(b1-4)[Fuc(a1-6)]GlcNAc
Procedure, shortened: as §1

[4] = biological target: Gal(b1-4)GlcNAc(b1-3)Gal(b1-4)GlcNAc(b1-3)Gal(b1-4)GlcNAc(b1-3)Gal(b1-4)GlcNAc(b1-3)Gal(b1-4)GlcNAc(b1-3)Gal(b1-4)GlcNAc(b1-2)Man(a1-3)[Gal(b1-4)GlcNAc(b1-3)Gal(b1-4)GlcNAc(b1-3)Gal(b1-4)GlcNAc(b1-3)Gal(b1-4)GlcNAc(b1-3)Gal(b1-4)GlcNAc(b1-3)Gal(b1-4)GlcNAc(b1-2)Man(a1-6)]Man(b1-4)GlcNAc(b1-4)GlcNAc
Procedure, shortened: as §1

[5] = biological target: Gal(b1-4)GlcNAc(b1-3)GalNAc
Procedure, shortened: as §1

[6] = biological target: Gal6S(b1-3)GlcNAc
Procedure, shortened: as §1

[7] = biological target: GalNAc(a1-3)GalNAc(b1-3)Gal(a1-4)Gal(b1-4)Glc
Procedure, shortened: as §1

[8] = biological target: Glc(b1-6)Glc
Procedure, shortened: as §1

[9] = biological target: GlcNAc(b1-3)Fuc
Procedure, shortened: as §1

[10] = biological target: GlcNAc(b1-3)Gal(b1-4)GlcNAc(b1-2)Man(a1-3)[GlcNAc(b1-3)Gal(b1-4)GlcNAc(b1-2)Man(a1-6)]Man(b1-4)GlcNAc(b1-4)[Fuc(a1-6)]GlcNAc
Procedure, shortened: as §1

[11] = biological target: GlcNAc(b1-3)Gal(b1-4)GlcNAc(b1-3)Gal(b1-4)GlcNAc(b1-2)Man(a1-3)[GlcNAc(b1-3)Gal(b1-4)GlcNAc(b1-3)Gal(b1-4)GlcNAc(b1-2)Man(a1-6)]Man(b1-4)GlcNAc(b1-4)[Fuc(a1-6)]GlcNAc
Procedure, shortened: as §1

[12] = biological target: GlcNAc(b1-3)Gal(b1-4)GlcNAc(b1-3)Gal(b1-4)GlcNAc(b1-2)[GlcNAc(b1-3)Gal(b1-4)GlcNAc(b1-3)Gal(b1-4)GlcNAc(b1-6)]Man(a1-6)[GlcNAc(b1-3)Gal(b1-4)GlcNAc(b1-3)Gal(b1-4)GlcNAc(b1-2)Man(a1-3)]Man(b1-4)GlcNAc(b1-4)[Fuc(a1-6)]GlcNAc
Procedure, shortened: as §1

[13] = biological target: GlcNAc(b1-3)Gal(b1-4)GlcNAc(b1-3)Gal(b1-4)GlcNAc(b1-3)Gal(b1-4)GlcNAc(b1-3)Gal(b1-4)GlcNAc(b1-2)Man(a1-3)[GlcNAc(b1-3)Gal(b1-4)GlcNAc(b1-3)Gal(b1-4)GlcNAc(b1-3)Gal(b1-4)GlcNAc(b1-3)Gal(b1-4)GlcNAc(b1-2)Man(a1-6)]Man(b1-4)GlcNAc(b1-4)[Fuc(a1-6)]GlcNAc
Procedure, shortened: as §1

[14] = biological target: GlcNAc(b1-3)Man
Procedure, shortened: as §1

[15] = biological target: Neu5Ac(a2-3)Gal(b1-3)GalNAc(b1-3)Gal(a1-4)Gal(b1-4)Glc
Procedure, shortened: as §1

[16] = biological target: Neu5Ac(a2-3)Gal(b1-4)Glc
Procedure, shortened: as §1

[17] = biological target: Neu5Ac(a2-3)Gal(b1-4)GlcNAc(b1-2)Man
Procedure, shortened: as §1

[18] = biological target: Neu5Ac(a2-3)Gal(b1-4)GlcNAc(b1-3)Gal(b1-4)GlcNAc(b1-3)Gal(b1-4)GlcNAc(b1-2)Man(a1-3)[Neu5Ac(a2-3)Gal(b1-4)GlcNAc(b1-3)Gal(b1-4)GlcNAc(b1-3)Gal(b1-4)GlcNAc(b1-2)Man(a1-6)]GalNAc
Procedure, shortened: as §1

[19] = biological target: Neu5Ac(a2-6)Gal
Procedure, shortened: as §1

[20] = biological target: Neu5Ac(a2-6)Gal(b1-3)GlcNAc(b1-3)[Gal(b1-4)GlcNAc(b1-6)]Gal(b1-4)Glc
Procedure, shortened: as §1

[21] = biological target: Neu5Ac(a2-6)Gal(b1-4)GlcNAc(b1-2)Man(a1-3)[GlcNAc(b1-4)][Neu5Ac(a2-6)Gal(b1-4)GlcNAc(b1-2)Man(a1-6)]Man(b1-4)GlcNAc(b1-4)GlcNAc
Procedure, shortened: as §1

[22] = biological target: Neu5Ac(a2-6)Gal(b1-4)GlcNAc(b1-2)Man(a1-3)[Neu5Ac(a2-6)Gal(b1-4)GlcNAc(b1-2)Man(a1-6)]Man(b1-4)GlcNAc(b1-4)[Fuc(a1-6)]GlcNAc
Procedure, shortened: as §1

[23] = biological target: Neu5Ac(a2-6)Gal(b1-4)GlcNAc(b1-2)[Neu5Ac(a2-6)Gal(b1-4)GlcNAc(b1-4)]Man(a1-3)[GlcNAc(b1-4)][Neu5Ac(a2-6)Gal(b1-4)GlcNAc(b1-4)Man(a1-6)]Man(b1-4)GlcNAc(b1-4)GlcNAc
Procedure, shortened: as §1

[24] = biological target: Neu5Ac(a2-6)Gal(b1-4)GlcNAc(b1-3)Gal(b1-4)GlcNAc(b1-3)GalNAc
Procedure, shortened: as §1

[25] = biological target: Neu5Ac(a2-8)Neu5Ac
Procedure, shortened: as §1

[26] = biological target: Neu5Ac(a2-8)Neu5Ac(a2-3)Gal(b1-3)GalNAc(b1-4)[Neu5Ac(a2-8)Neu5Ac(a2-3)]Gal(b1-4)Glc
Procedure, shortened: as §1

[27] = biological target: Neu5Gc(a2-8)Neu5Gc(a2-3)Gal(b1-4)GlcNAc(b1-3)Gal(b1-4)GlcNAc
Procedure, shortened: as §1

B1: B725 (Bifidobacterium sp) (protein)
chain: MNNTTRAVIATAAIGALLIPLAGCGNTTTSSGKTELTVWSWDASIDRAAKSFMKANPDITVKVSNVGSTEETYTALNNAAQAGSGLPDVTLIEYLAIPQFVHSDTLMDLSKVYNTAKLKDTFTPGTWNSVNINGGLYAMPADSGPMAYFYDKDVFDKAGISEPPTTWDEFYEDAKKIRATGSYITSDSGDAGLFNAMMWAMGGHAYKLNDDKLTINIAKDKGAQRFMDLWQKMRDEDLIDVHTKTWTDDWMKSLGDGSIASLISGAWMANNLLQGVPQATGKFRVALLPTIDGTPINGEYGGSGLAITKKIPDGKLDAAKKFVEYVTTNDEGIDARVSNGSFPATTKTLNQKDFLAKTTLRNTDGSDNEFFGGQKYNEIFSQAAKDVTGKWEFLPFEPYARSVYNDNMGSFFAGKTSFRTAADNWQKALKDYAKDQGFTVQ
[1]
  glycan array binding signal (z-score): 6.73
[2]
  glycan array binding signal (z-score): 4
[3]
  glycan array binding signal (z-score): 5.49
[4]
  glycan array binding signal (z-score): 8.21
[5]
  glycan array binding signal (z-score): 0.358
[6]
  glycan array binding signal (z-score): -0.217
[7]
  glycan array binding signal (z-score): -0.209
[8]
  glycan array binding signal (z-score): -0.219
[9]
  glycan array binding signal (z-score): -0.207
[10]
  glycan array binding signal (z-score): -0.131
[11]
  glycan array binding signal (z-score): -0.216
[12]
  glycan array binding signal (z-score): -0.203
[13]
  glycan array binding signal (z-score): 0.138
[14]
  glycan array binding signal (z-score): -0.204
[15]
  glycan array binding signal (z-score): -0.221
[16]
  glycan array binding signal (z-score): -0.228
[17]
  glycan array binding signal (z-score): -0.207
[18]
  glycan array binding signal (z-score): -0.042
[19]
  glycan array binding signal (z-score): -0.222
[20]
  glycan array binding signal (z-score): -0.205
[21]
  glycan array binding signal (z-score): -0.227
[22]
  glycan array binding signal (z-score): -0.217
[23]
  glycan array binding signal (z-score): -0.212
[24]
  glycan array binding signal (z-score): -0.214
[25]
  glycan array binding signal (z-score): -0.215
[26]
  glycan array binding signal (z-score): -0.2
[27]
  glycan array binding signal (z-score): -0.198
